Shiga toxin inh: Shiga toxin inhibition | Vero cells, Shiga toxin protein synthesis inhibition reporter | inhibition, % at 38.7 µM | hit rate 9.2% among 290,000 | AID 2315; in the data active = inhibition mostly above about 28%, no sharp cut-off; inactive = mostly below about 43%
AMA1 RON2 block: AMA1-RON2 (P. falciparum) interaction inhibition; AlphaScreen AMA1-biotinylated RON2 peptide binding; Potency, µM (top dose mostly 58.2 µM), most hits filed as inhibitors; hit rate 0.2% among 360,000; active = well fitted inhibition curve with a large enough effect; inconclusive = small, poorly fitted or top-dose-only effect; inactive = no such curve, though single readings can be large or run the other way; note: nearly all actives have a fitted effect of over 45% in size
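AMA1 (3D7) with his tag at 25 nM final met compounds first, then biotinylated RON2 peptide at 25 nM; detection used donor plus acceptor beads, 10 µg/mL apiece, read by AlphaScreen after 30 min at room temperature.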
Lassa entry inh: blocks Lassa virus binding to or entry into cells; hit rate 1.2% among 300,000; AID 540256; Lassa virus pseudotype entry inhibition, cell reporter; Potency, µM (doses to about 37.9 µM), hits mostly inhibitors; calls by dose curve; tested in HEK293 cells; note: nearly all actives have a fitted effect of over 50% in size
Marburg entry inh: blocks Marburg virus binding to or entry into cells; Marburg virus pseudotyped entry inhibition, cell reporter; Potency, µM (top dose mostly 37.8 µM), most hits filed as inhibitors; hit rate 1.8% among 300,000; calls by dose curve; tested in HEK293 cells
Cycloheximide cs: counter-screen hit for Shiga toxin inhibitors, cycloheximide; cell reporter, cycloheximide protein synthesis inhibition counterscreen; hit rate 12% among 300,000; AID 2314; max response, %; in the data active = max response mostly above about 13%, no sharp cut-off; inactive = mostly below about 14%; note: read at 38.3 µM for the half of the compounds with a filed dose
Each line names hits and unclear results; the compound was inactive in the other large screens. This is one part of a sample in which hits are shown more often than they occur.

CCCCc1ccc(NC(=O)C(=O)NCCN2CCN(Cc3ccc([N+](=O)[O-])cc3)CC2)cc1	none (no result: Lassa entry inh, Marburg entry inh)
CN1C2C(Br)CCCCN2c2ccc(F)cc2S1(=O)=O (stereo not given)	Marburg entry inh inconclusive (no result: Lassa entry inh)
COc1ccc(CC(=O)NNS(=O)(=O)c2ccccc2)cc1OC	none
C/C(CCC12CC3CC(CC(C3)C1)C2)=N\NC(N)=S	Lassa entry inh inconclusive
O=C1NC(=O)C2(COC3(CCCC3)OC2)S1	none
CC(=O)NC(c1ccc(F)c(F)c1)c1nc(-c2ccccc2C)cs1 (stereo not given)	none (no result: Shiga toxin inh, Lassa entry inh, Marburg entry inh, Cycloheximide cs)
COc1ccc2c(c1)C1(Nc3ccccc3C(=O)N1c1ccccc1)C(=O)N2 (stereo not given)	none
O=C(CCl)Nc1ccc(N=Nc2ccccc2)cc1	Shiga toxin inh 105.7, Lassa entry inh inconclusive, Marburg entry inh inconclusive, Cycloheximide cs 128.1
Cc1ccc(NC(=O)NCCN2CCCCC2)cc1Cl	Marburg entry inh inconclusive, Cycloheximide cs 13
CCN1CCN(C(=O)c2cccc(OC3CCN(S(=O)(=O)N(C)C)CC3)c2)CC1	Cycloheximide cs 27
Cc1nn(C)c(C(=O)N/N=C/c2ccncc2)c1Cl	none
CC(C)(C)NC(=O)NC(=O)COC(=O)c1cc[n+]([O-])cc1	none
CCc1ccc(CNC(=O)c2sc3ncccc3c2-n2c(C)ccc2C)cc1	none (no result: Shiga toxin inh, AMA1 RON2 block, Marburg entry inh, Cycloheximide cs)
N#CC(c1cccc(Cl)c1)c1ccc2c(C(F)(F)F)cc(C(F)(F)F)nc2n1 (stereo not given)	AMA1 RON2 block inconclusive, Lassa entry inh 2.2µM, Marburg entry inh inconclusive
COC(=O)CN1[C@@]2(C#N)CCCC[C@@H]2C[C@H]2CCCC[C@]21C#N	none (no result: Shiga toxin inh, AMA1 RON2 block, Lassa entry inh, Cycloheximide cs)
Cc1c(/C=C/C(=O)c2ccccc2)cnn1C	Shiga toxin inh 180, Marburg entry inh inconclusive, Cycloheximide cs 53
COC(=O)[C@H](NC(=O)c1cc(-c2ccccc2)sc1N)C(C)C	none (no result: Shiga toxin inh, Lassa entry inh, Marburg entry inh, Cycloheximide cs)
Cc1ccccc1C1CCCN(C(=O)c2cc(COc3c(F)cccc3F)on2)C1 (stereo not given)	none (no result: Lassa entry inh, Marburg entry inh)
CCOC(=O)C(=O)c1c(-c2ccccc2)nc2ccccn12	Lassa entry inh inconclusive
O=C(CSc1ccc(Br)cc1)N1CCOCC1	Shiga toxin inh 46, Marburg entry inh inconclusive, Cycloheximide cs 27
O=C(Nc1ccc2c(c1)OCO2)c1ccccn1	none (no result: Shiga toxin inh, Lassa entry inh, Marburg entry inh, Cycloheximide cs)
O=C(Nc1cccc(C(=O)Nc2ccc(Cl)cn2)c1)c1ccccc1	none (no result: Lassa entry inh, Marburg entry inh)
O=[N+]([O-])c1cc(/C=N/OCc2c(Cl)cccc2Cl)ccc1N1CCOCC1	AMA1 RON2 block inconclusive, Lassa entry inh inconclusive, Cycloheximide cs 19
O=C(/C=C/c1cccc2ccccc12)N1CCOCC1	Shiga toxin inh 86, Cycloheximide cs 32
COc1ccc2[nH]c(=O)c(CNc3ccccc3OC)cc2c1	none
CCCCNC(=O)C1C(c2ccc(OC)cc2)=Nc2ccccc2N1C(=O)c1ccncc1 (stereo not given)	none (no result: Shiga toxin inh, Lassa entry inh, Marburg entry inh, Cycloheximide cs)
Nc1nc2ccccc2n1C(=O)c1ccco1	Shiga toxin inh 90, Lassa entry inh inconclusive, Marburg entry inh inconclusive, Cycloheximide cs 55
CCOC(=O)C1=C(Nc2ccc(OC)cc2)OCC1=O	none
CC(=O)Nc1ccc(-c2cn3cc(C)ccc3n2)cc1	Shiga toxin inh 61, Lassa entry inh inconclusive, Marburg entry inh inconclusive, Cycloheximide cs 42
O=C(Nc1nccs1)C1Cc2ccccc2CN1S(=O)(=O)c1ccc(F)cc1 (stereo not given)	Shiga toxin inh 94, Lassa entry inh inconclusive, Marburg entry inh inconclusive, Cycloheximide cs 48
CCCCN1CCCc2cc(CN(CCCN3CCOCC3)C(=O)Nc3ccc(CC)cc3)ccc21	none (no result: Shiga toxin inh, AMA1 RON2 block, Marburg entry inh, Cycloheximide cs)
C/C(=C\C(=O)c1ccc(Br)cc1)NNC(=O)c1ccc(O)cc1	Shiga toxin inh 50, Cycloheximide cs 27 (no result: Lassa entry inh, Marburg entry inh)
Cc1ccc(-c2noc(CCC(=O)Nc3cccc(C#N)c3)n2)cc1	Shiga toxin inh 34, Cycloheximide cs 34
CCOc1ccccc1C(=O)Nc1cc(-c2nc3cccnc3s2)ccc1C	none (no result: Shiga toxin inh, AMA1 RON2 block, Marburg entry inh, Cycloheximide cs)
COc1ccc(OC)c(-c2csc(NC(=O)c3ccc(F)cc3)n2)c1	none (no result: Lassa entry inh, Marburg entry inh)
CCOC(=O)N1CCN(C(=O)CSc2ccc3nnc(CCNC(=O)c4ccc(OC)cc4)n3n2)CC1	Lassa entry inh inconclusive
Cc1ccc2oc(=O)c(/C=C(\O)CC(C)C)nc2c1	none
Cc1[nH]nc(Nc2ccc(Br)cc2)c1[N+](=O)[O-]	Shiga toxin inh 112, Cycloheximide cs 56 (no result: Lassa entry inh, Marburg entry inh)
COc1ccc(-c2nc(CN3CCN(c4ccccc4OC)CC3)c(C)o2)cc1	Marburg entry inh inconclusive
C/C(CC(C)(C)C1CCCCC1)=N\NC(N)=S	Lassa entry inh 16µM, Marburg entry inh inconclusive
O=C(NC(=S)NC1CCCCC1)c1ccccc1	Shiga toxin inh 99, Lassa entry inh inconclusive, Cycloheximide cs 48
